# Sampled rows, rich in hits. Any-hit rate of the full collection: about 2.7%.
# F508del corr – F508del CFTR correction, initial screen, CFBE line, single point; CFBE cells, YFP halide quenching; stimulated with forskolin plus potentiator P3; % fluorescence drop versus neutral controls; activity (quench increase), % at 7.58 µM; 350,000 compounds, 0.36% hits;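 active = mean added fluorescence quench of at least 8% versus neutral control, with both replicates also reaching 8%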;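 also: cells transiently co-express mutant CFTR-F508del with the halide-sensitive YFP; corrector assay measuring rescue of mutant channel to the surface after 24 h compound exposure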
# MPTP block – mitochondrial permeability transition pore inhibitors, primary screen, biochemical, isolated mouse mitochondria, absorbance; Ca2+ swelling absorbance, 30 min; inhibition, % at 10 µM; 360,000 compounds, 1.4% hits;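 active = inhibition of 50% or more, scaled per plate between neutral and stimulator controls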
# CendR NRP1 mod – modulators of CendR peptide binding to NRP-1, primary screen, biochemical, fluorescence polarization, uHTS | Neuropilin-1 (Homo sapiens), O14786 | FAM-RPARPAR peptide binding to NRP-1 | inhibition, % at 25 µM | 360,000 compounds, 0.85% hits | AID 602438, 2012;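 active = inhibition or corrected inhibition above about 18%, plus a signal ratio from 0.5 to 1.5, limit read from the data, passing the limit was not always enough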
# Target sequence (O14786 whole entry, looked up): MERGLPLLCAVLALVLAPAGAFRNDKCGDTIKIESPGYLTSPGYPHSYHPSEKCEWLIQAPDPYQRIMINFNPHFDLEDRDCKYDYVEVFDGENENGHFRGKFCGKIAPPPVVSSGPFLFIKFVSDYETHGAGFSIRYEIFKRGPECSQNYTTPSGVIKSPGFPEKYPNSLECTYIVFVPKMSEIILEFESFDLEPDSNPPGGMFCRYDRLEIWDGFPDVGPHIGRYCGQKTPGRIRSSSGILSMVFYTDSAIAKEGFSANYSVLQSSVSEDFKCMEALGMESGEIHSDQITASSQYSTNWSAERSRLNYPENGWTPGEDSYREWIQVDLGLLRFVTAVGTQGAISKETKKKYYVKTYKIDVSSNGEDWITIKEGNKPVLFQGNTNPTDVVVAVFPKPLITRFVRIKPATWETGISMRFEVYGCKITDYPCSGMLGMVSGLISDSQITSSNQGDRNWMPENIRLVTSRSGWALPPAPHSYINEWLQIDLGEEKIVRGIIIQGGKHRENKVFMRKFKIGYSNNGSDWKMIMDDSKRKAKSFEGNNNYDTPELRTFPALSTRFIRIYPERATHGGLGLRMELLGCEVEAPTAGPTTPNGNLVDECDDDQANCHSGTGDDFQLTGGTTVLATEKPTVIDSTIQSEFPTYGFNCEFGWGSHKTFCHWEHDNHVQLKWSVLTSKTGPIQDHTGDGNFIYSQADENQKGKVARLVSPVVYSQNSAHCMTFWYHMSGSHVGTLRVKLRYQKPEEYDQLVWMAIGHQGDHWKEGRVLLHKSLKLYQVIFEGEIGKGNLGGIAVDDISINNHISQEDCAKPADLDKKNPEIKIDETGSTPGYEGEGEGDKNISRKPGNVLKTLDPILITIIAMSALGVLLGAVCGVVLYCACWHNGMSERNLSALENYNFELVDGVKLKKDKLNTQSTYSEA
# SKN-1 block – suppressors of acrylamide-induced Pgst-4::GFP reporter in worms, primary screen, SKN-1 inhibitor project, whole organism, uHTS, GFP/RFP fluorescence ratio, strain VP596; C. elegans VP596 Pgst-4::GFP/RFP ratio, 24 h; AID 624304, 2012; inhibition, % at 21.8 µM; 360,000 compounds, 0.49% hits;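 active = interference check ratio from 0.5 to 1.5 plus GFP to RFP signal ratio inhibition reaching or exceeding a fixed threshold, cut at about 30% in these data, passing the limit was not always enough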
# ATG4B inh – ATG4B protease inhibitors, primary screen, biochemical, fluorescence, uHTS | AID 504462, 2011 | ATG4B cleavage of LC3-PLA2, NBD-HPC fluorescence, 1 h | 340,000 compounds, 0.51% hits | inhibition, % at 8.33 µM; in the data active = inhibition above about 40%
# ATG4B conf – ATG4B protease inhibitors, retest, confirmation, biochemical, fluorescence, single concentration | inhibition, % at 8.33 µM | 320 compounds, 92% hits | ATG4B protease fluorescent substrate cleavage assay | shares compounds with ATG4B inh; in the data active = inhibition above about 39%
# PLA2 ctr – PLA2 enzyme inhibition, counter-screen for ATG4B inhibitor project, biochemical, single concentration, uHTS hits. shares compounds with ATG4B inh. purified PLA2, NBD-C6-HPC fluorescence, 45 min. 1,600 compounds, 66% hits. inhibition, % at 8.33 µM; in the data active = inhibition above about 50%
# Numbers stand for hits; . = inactive; / = not tested or not shown.
SMILES,F508del corr,MPTP block,CendR NRP1 mod,SKN-1 block,ATG4B inh,PLA2 ctr,others
CN(C)CC#Cc1ccc([C@@H]2[C@@H](CO)N3CCCCN(C(=O)Nc4ccc(F)cc4)C[C@@H]23)cc1,.,/,/,/,/,/,
CCC(=O)N(C)C[C@H]1Oc2cc(C#CC(C)(C)O)ccc2S(=O)(=O)N([C@H](C)CO)C[C@@H]1C,.,/,/,/,/,/,
Cc1cccc(NC(=O)C(=O)NNC(=O)c2ccc(C(C)(C)C)cc2)c1,.,.,.,.,.,/,
CC1CCCCN1C(=O)Cn1c(=O)oc2ccccc21 (stereo not given),/,.,.,.,.,/,
O=C(c1cnc2c(c1)COc1ccc(Cl)cc1-2)c1ccccc1O,/,.,.,.,.,/,
CCOc1cc(C(N)=O)cc(Cl)c1OCc1ccccc1,.,.,.,.,49,71,
CC(C)NC(=O)Nc1ccc2c(c1)CC(=O)N([C@@H](C)CO)C[C@H](C)[C@H](CN(C)C(=O)Nc1ccc(F)cc1)O2,.,/,/,/,/,/,
CN(C)c1ccc(-c2sc(Nc3ccccc3)n[n+]2-c2ccc(F)cc2)cc1,.,.,.,.,.,/,
CCOc1cc(CNCC(C)C)cc(Cl)c1OCc1ccccc1,.,.,.,.,.,/,
COc1ccccc1NS(=O)(=O)c1cccc(-n2c(O)c(C=Nc3ccccc3C(=O)O)c3ccccc3c2=O)c1,.,.,.,.,51,74,
CN1c2ccc(-c3cccc(F)c3)cc2[C@@H]2[C@@H](CCN2C(=O)Cc2ccccc2)[C@@H]1CO,.,/,/,/,/,/,
C[C@@H]1CN([C@H](C)CO)C(=O)c2cc(NC(=O)CCC(F)(F)F)ccc2O[C@@H](C)CCCCO[C@@H]1CN(C)Cc1ccncc1,.,/,/,/,/,/,
O=C(NNC(=O)c1cc(-c2ccccc2)nc2ccccc12)Nc1cccc(Cl)c1,/,.,.,.,.,/,
Cc1ccccc1CSCC(=O)Nc1ccccc1-c1ccccc1,/,.,.,.,51,59,
Cc1c(CCOC(=O)C23CC4(C)CC(C)(CC(C)(C4)C2)C3)sc[n+]1CC(=O)c1ccccc1,.,.,.,38,47,.,ATG4B conf=51
Cc1cc(/C=C2\Cc3ccccc3C2=O)c(C)n1-c1ccccc1,/,.,.,.,62,62,
COc1ccc(Br)cc1CNC(=O)C1CCN(S(=O)(=O)N2CCC(C)CC2)CC1,.,.,.,.,42,.,ATG4B conf=67
CC(C)(SC(=S)N1CCCCCC1)C(=O)O,.,.,.,.,.,/,
O=C(O)c1ccccc1NC(c1ccccc1)c1ccc(Cl)cc1 (stereo not given),.,.,.,.,85,87,
CN(CC(=O)Nc1ccccc1-c1ccccc1)Cc1ccccc1Cl,.,.,.,.,55,52,
C[C@@H]1CN([C@H](C)CO)C(=O)c2cc(-c3ccncc3)cnc2O[C@H]1CN(C)C(=O)C1CCCCC1,.,/,/,/,/,/,
CCc1cccc(CC)c1-n1c(SCC(=O)N2CCc3ccccc3C2)nnc1-c1cccnc1,/,.,.,.,68,63,
CCOc1ccc(OCCC(=O)NNC(=O)c2nn(C)c(=O)c3ccccc23)cc1,.,.,.,.,.,/,
CCS(=O)(=O)Nc1ccc2c(c1)C(=O)N(C)[C@H]1CC[C@@H](CC(=O)OC)O[C@H]1CO2,.,/,/,/,/,/,
O=C(C[C@@H]1C[C@@H]2c3cc(NC(=O)CC4CC4)ccc3O[C@@H]2[C@H](CO)O1)NCc1cccc(F)c1,.,/,/,/,/,/,
SMILES,F508del corr,MPTP block,CendR NRP1 mod,SKN-1 block,ATG4B inh,PLA2 ctr,others
O=C1NN(c2ccccc2)C(=O)/C1=C/c1ccc(Sc2cccc3ccccc23)o1,/,.,.,.,44,.,ATG4B conf=51
Cc1c(Cl)cccc1NC(=S)NCc1cccn1C,/,.,28,.,47,66,
Cc1cc(C(=O)NC(C)C)on1,/,.,.,.,.,/,
CN1/C(=C\C(=O)CSc2nnc(NCc3ccccc3)s2)C(C)(C)c2ccccc21,/,.,.,45,42,.,
CO[C@@H]1CN(C)C(=O)c2cc(NC(=O)C3CCC3)ccc2OC[C@@H](C)N(Cc2ccc(F)cc2)C[C@@H]1C,.,/,/,/,/,/,
O=C1CCCC2=C1C1(CCCCC1)N=C(Nc1nc3ccccc3o1)N2,/,.,.,.,66,76,
CCC(=O)/C=C1/Sc2ccccc2N1CC,/,.,.,.,.,/,
CC(NS(=O)(=O)c1ccc(CCC(=O)NCc2cccnc2)cc1)c1ccccc1 (stereo not given),/,.,.,.,90,.,
COc1ccc(Cn2nnnc2C(c2ccc3ncccc3c2)N2CCN(C3CCCCC3)CC2)cc1 (stereo not given),.,.,.,.,.,/,
COc1cc(C(N)=O)cc(Cl)c1OCc1ccccc1,.,.,.,.,60,60,
O=C(c1cc(-c2ccccc2)on1)N1CCc2ccccc2C1,/,.,.,37,41,52,
COc1ccc(-n2cccc2/C=C2\C(=N)N3N=C(c4ccco4)SC3=NC2=O)cc1,.,.,.,.,40,.,ATG4B conf=49
Cc1ccccc1NC(=O)NC(N)=O,.,.,.,.,.,/,
Oc1c(Br)cc(Br)cc1C=Nc1ccc2c(c1)OCO2,/,.,.,.,63,.,ATG4B conf=48
Cc1ccc(C)c(OCc2cc(C(=O)N3CCc4sccc4C3)no2)c1,.,.,.,.,46,81,
